In PubChem BioAssay (Tox21):
Inconclusive results are not listed. A call without a number means that no potency is given here. The source made the active and inactive calls. Unless noted, calls follow the shape of the full dose curve.

Experiments:
[1] = Nuclear factor erythroid 2-related factor 2/antioxidant responsive element (Nrf2/ARE) small molecule agonists: qHTS cell viability counter screen in human keratinocytes (AID 1919968; active = well fitted curve in the direction sought with a large enough effect in the repeat runs; an effect the other way counts as inactive or inconclusive; also: nearly all actives have a fitted effect of over 55% in size; also: potency is read from the fitted curve at half-maximal effect)
Outline: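 Fluorescence read-out from CellTiter-Fluor after 1 h at 37 C. Wells held HaCaT-derived ARE-luciferase reporter cells (1,500/well) treated 23 h with DMSO-dissolved compounds. Run in the same wells as the luciferase agonist read.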

[2] = Nuclear factor erythroid 2-related factor 2/antioxidant responsive element (Nrf2/ARE) small molecule agonists: luciferase reporter gene qHTS assay in human keratinocytes (AID 1919969); also: nearly all actives have a fitted effect of over 35% in size; also: potency is read from the fitted curve at half-maximal effect
[3] = molecular target: Gonadotropin-releasing hormone receptor (Homo sapiens) (UniProt P30968); assay: Human gonadotropin-releasing hormone receptor (GnRHR) small molecule agonists, calcium flux assay in GnRHR-HEK293 cells (AID 1920063); also: nearly all actives have a fitted effect of over 35% in size
Chain of Gonadotropin-releasing hormone receptor (Homo sapiens) (P30968 whole entry, looked up): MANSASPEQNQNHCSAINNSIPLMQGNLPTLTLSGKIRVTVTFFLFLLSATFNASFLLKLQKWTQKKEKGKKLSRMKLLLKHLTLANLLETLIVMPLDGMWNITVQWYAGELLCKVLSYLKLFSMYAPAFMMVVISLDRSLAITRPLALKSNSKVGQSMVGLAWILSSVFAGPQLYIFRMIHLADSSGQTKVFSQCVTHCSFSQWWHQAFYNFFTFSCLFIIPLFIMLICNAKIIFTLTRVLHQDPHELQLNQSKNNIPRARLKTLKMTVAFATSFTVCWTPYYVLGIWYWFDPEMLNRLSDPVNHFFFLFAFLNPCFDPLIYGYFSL
Outline: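 Calcium-dye fluorescence, Ex/Em=480/540, recorded every 1 sec over 3 min after compound addition to GnRHR-HEK293 cells. Cells had been seeded 18 hours earlier and dye-loaded for 1 hour at 37 C. Fifteen concentrations, triplicates.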

[4] = molecular target: KiSS-1 receptor (Homo sapiens) (UniProt Q969F8); assay: Human kisspeptin (KISS1R) small molecule agonists, calcium flux assay in KISS1R-HEK293 cells (AID 1920064; active = well fitted curve in the direction sought with a large enough effect in the repeat runs; an effect the other way counts as inactive or inconclusive)
Chain of KiSS-1 receptor (Homo sapiens) (Q969F8 whole entry, looked up): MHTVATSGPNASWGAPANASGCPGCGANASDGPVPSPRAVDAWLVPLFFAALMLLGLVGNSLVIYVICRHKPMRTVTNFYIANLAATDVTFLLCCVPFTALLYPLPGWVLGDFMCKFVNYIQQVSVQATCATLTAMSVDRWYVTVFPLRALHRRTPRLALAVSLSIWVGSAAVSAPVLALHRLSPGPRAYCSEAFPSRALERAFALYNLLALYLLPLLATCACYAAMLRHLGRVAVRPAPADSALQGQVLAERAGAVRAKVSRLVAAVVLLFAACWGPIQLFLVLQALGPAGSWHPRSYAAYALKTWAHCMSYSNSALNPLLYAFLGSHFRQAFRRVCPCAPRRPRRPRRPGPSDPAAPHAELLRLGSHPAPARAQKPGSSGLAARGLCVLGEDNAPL
Outline: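 Calcium flux read-out: kinetic fluorescence at Ex/Em=480/540, 1 s intervals over 3 min, after pin-tool compound addition to dye-loaded KISS1R-HEK293 cells. Fifteen concentrations, triplicates.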

[5] = G protein-coupled receptor (GPCR) small molecule agonists, calcium flux assay: HEK293 wild type cell line counter screen (AID 1920065)
Outline: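 Agonist mode; 18 h seeding at 37 C, 1 h dye load at 37 C; compounds pinned from DMSO, ATP as positive control; kinetic fluorescence 480/540 nm, 3 min, 1 s reads; 15 concentrations, triplicate.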

[6] = p53 small molecule agonists, cell-based qHTS assay with human liver microsomes (AID 1963577)
Outline: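 Cells carrying a p53-responsive bla reporter were rested 5 h (37 C, 5% CO2) before compound transfer. Human liver microsomes plus NADPH, 0.5 mg/mL final apiece, supplied metabolism during the 16 h 37 C exposure.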

[7] = p53 small molecule agonists, cell-based qHTS assay with rat liver microsomes (AID 1963578)
Outline: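 Fluorescence from a beta-lactamase reporter under a p53 response element was measured after cells had been incubated 16 h at 37 C with test compound and rat liver microsomes plus NADPH (0.5 mg/mL final each).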

[8] = p53 small molecule agonists, cell-based qHTS assay with human liver microsomes: qHTS cell viability counter screen (AID 1963579); also: nearly all actives have a fitted effect of over 45% in size
Outline: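 Seed p53RE-bla cells at 4,000 per well; incubate 5 h at 37 C; add compound, human liver microsomes and NADPH; incubate 16 h at 37 C; add CellTiter-Glo; after 30 min at room temperature, read luminescence.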

[9] = p53 small molecule agonists, cell-based qHTS assay with rat liver microsomes: qHTS cell viability counter screen (AID 1963580); also: nearly all actives have a fitted effect of over 45% in size
Outline: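 Counter screen for cytotoxicity under metabolic activation: rat liver microsomes and NADPH, 0.5 mg/mL final each, added with compounds to p53RE-bla HCT-116 cells; 16 h at 37 C, then ATP luminescence read.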

[10] = p53 small molecule agonists, cell-based qHTS assay: qHTS cell viability counter screen (AID 1963581); also: nearly all actives have a fitted effect of over 45% in size
Outline: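 Cytotoxicity read-out: ATP-based luminescence (CellTiter-Glo, 30 min RT) measured in the same wells as the p53 reporter assay, HCT-116 p53RE-bla cells, 16 h compound exposure at 37 C.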

[11] = molecular target: 5-hydroxytryptamine receptor 2A (Homo sapiens) (UniProt P28223); assay: 5-hydroxytryptamine receptor 2A (HTR2A) small molecule agonists, cell-based qHTS assay (AID 1963587); also: nearly all actives have a fitted effect of over 30% in size
Chain of 5-hydroxytryptamine receptor 2A (Homo sapiens) (P28223 whole entry, looked up): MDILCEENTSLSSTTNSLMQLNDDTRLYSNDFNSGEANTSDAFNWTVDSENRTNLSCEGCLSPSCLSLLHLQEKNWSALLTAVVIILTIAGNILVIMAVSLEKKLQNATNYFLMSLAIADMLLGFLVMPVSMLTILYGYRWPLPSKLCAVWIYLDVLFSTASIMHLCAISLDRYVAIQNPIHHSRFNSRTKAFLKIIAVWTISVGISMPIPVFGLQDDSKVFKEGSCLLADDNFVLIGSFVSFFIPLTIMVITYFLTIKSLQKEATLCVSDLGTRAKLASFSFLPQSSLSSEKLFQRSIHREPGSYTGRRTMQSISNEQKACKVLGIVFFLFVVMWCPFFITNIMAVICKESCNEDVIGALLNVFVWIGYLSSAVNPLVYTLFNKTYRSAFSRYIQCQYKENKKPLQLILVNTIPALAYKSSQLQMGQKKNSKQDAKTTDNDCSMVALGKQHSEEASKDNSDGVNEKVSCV
Outline: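 HTR2A-CHO cells, plated 18 h at 37 C/5% CO2, dye-loaded 1 h at 37 C; compounds in DMSO added by pin tool (agonist mode). Intracellular calcium flux read as kinetic fluorescence on FDSS over 2 min at 1 s intervals.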

[12] = molecular target: Muscarinic acetylcholine receptor M1 (Homo sapiens) (UniProt P11229); assay: Cholinergic receptor muscarinic 1 (CHRM1) small molecule antagonists, cell-based qHTS assay (AID 1963588); also: nearly all actives have a fitted effect of over 40% in size
Chain of Muscarinic acetylcholine receptor M1 (Homo sapiens) (P11229 whole entry, looked up): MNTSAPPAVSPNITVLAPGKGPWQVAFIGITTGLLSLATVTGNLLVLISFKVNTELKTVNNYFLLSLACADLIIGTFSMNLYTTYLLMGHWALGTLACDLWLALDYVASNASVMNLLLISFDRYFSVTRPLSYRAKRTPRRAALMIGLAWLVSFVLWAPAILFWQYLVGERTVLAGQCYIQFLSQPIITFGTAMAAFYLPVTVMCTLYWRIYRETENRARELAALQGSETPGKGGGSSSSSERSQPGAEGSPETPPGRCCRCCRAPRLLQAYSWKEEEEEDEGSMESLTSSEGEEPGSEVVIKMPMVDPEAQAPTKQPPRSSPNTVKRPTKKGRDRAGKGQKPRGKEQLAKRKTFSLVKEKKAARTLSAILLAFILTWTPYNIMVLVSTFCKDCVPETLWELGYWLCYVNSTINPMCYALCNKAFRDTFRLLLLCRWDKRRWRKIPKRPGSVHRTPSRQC
Outline: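 Compounds were tested at 15 concentrations in three independent runs. Dye-loaded CHRM1-CHO cells were exposed 5 min at room temperature before stimulation by acetylcholine added at 50nM. Intracellular calcium was read kinetically on FDSS for 3 min.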

[13] = molecular target: Muscarinic acetylcholine receptor M1 (Homo sapiens) (UniProt P11229); assay: Cholinergic receptor muscarinic 1 (CHRM1) small molecule agonists, cell-based qHTS assay (AID 1963589); also: nearly all actives have a fitted effect of over 35% in size
Outline: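 Calcium flux read-out: kinetic fluorescence at 1 sec intervals after pin-tool compound addition to dye-loaded CHRM1-CHO cells (human M1). Agonist mode; 15 concentrations tested in triplicate independent runs.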

[14] = molecular target: Beta-2 adrenergic receptor (Homo sapiens) (UniProt P07550); assay: Adrenergic beta2 receptor (ADRB2) small molecule antagonists, cell-based qHTS assay (AID 1963592); also: series mostly up to about 92 µM; nearly all actives have a fitted effect of over 50% in size
Chain of Beta-2 adrenergic receptor (Homo sapiens) (P07550 whole entry, looked up): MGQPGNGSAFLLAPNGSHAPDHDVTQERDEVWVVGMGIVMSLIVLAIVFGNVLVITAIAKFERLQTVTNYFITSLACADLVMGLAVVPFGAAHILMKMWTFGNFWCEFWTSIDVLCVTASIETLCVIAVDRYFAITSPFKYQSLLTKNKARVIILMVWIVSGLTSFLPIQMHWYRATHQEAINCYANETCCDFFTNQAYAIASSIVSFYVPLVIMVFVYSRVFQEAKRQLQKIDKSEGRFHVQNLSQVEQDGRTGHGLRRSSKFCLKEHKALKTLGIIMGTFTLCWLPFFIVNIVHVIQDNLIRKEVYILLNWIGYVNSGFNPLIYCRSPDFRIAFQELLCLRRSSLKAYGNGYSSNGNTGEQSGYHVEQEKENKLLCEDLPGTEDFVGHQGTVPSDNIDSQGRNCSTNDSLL
Outline: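 Assay format: CHO-ADRB2 cells, 18-20hr seeding at 37C/5% CO2, then compound plus 1nM isoproterenol agonist mix for 0.5hr RT. Homogeneous time-resolved fluorescence cAMP detection after 1hr, expressed as 665/615 nm ratio.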

[15] = molecular target: D(2) dopamine receptor (Homo sapiens) (UniProt P14416); assay: Dopamine D2 receptor (DRD2) small molecule agonists, cell-based qHTS assay (AID 1963594); also: nearly all actives have a fitted effect of over 35% in size
Chain of D(2) dopamine receptor (Homo sapiens) (P14416 whole entry, looked up): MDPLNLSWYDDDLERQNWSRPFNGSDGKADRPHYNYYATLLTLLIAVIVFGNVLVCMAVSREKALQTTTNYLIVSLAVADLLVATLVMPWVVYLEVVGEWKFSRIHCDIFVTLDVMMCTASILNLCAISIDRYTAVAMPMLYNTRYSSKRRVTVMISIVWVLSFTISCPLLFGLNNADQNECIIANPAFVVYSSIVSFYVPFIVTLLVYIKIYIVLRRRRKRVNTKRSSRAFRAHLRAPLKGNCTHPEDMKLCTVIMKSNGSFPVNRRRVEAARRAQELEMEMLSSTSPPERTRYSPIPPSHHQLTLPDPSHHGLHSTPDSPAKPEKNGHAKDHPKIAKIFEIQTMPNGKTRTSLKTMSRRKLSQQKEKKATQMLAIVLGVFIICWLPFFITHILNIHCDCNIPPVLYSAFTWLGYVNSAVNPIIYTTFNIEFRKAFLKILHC
Outline: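 HEK293 cells stably expressing DRD2 were cultured 24 h at 37 C, then given Ro20-1724 (0.1 mM final) and compounds for 10 min at room temperature. NKH477 (200nM) was then added for 30 min. cAMP was read by HTRF.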

[16] = molecular target: D(2) dopamine receptor (Homo sapiens) (UniProt P14416); assay: Dopamine D2 receptor (DRD2) small molecule antagonists, cell-based qHTS assay (AID 1963595; active = well fitted inhibition curve with a large enough effect in the signal ratio in the repeat runs, with a control signal flat; the % refers to the signal ratio)
Outline: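 HEK293 cells stably expressing DRD2 were preincubated with 0.1 mM Ro20-1724, then with compound for 10 min at room temperature. Cells were stimulated with 200 nM NKH477 plus 12 nM quinpirole for 30 min, and cAMP was read by HTRF.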

[17] = cAMP Responsive Elements (CRE) small molecule antagonists, cell-based qHTS assay (AID 1963591; active = well fitted inhibition curve with a large enough effect in the signal ratio in the repeat runs, not every such curve was filed as active; the % refers to the signal ratio)
Outline: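 HEK293T CRE-bla; 18 h preincubation; compound pin-transfer; NKH477 0.25 uM final, 3 h, 37 C; LiveBLAzer FRET substrate 2 h RT.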

[18] = molecular target: Beta-2 adrenergic receptor (Homo sapiens) (UniProt P07550); assay: Adrenergic beta2 receptor (ADRB2) small molecule agonists, cell-based qHTS assay (AID 1963593);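 also: CHO cells stably overexpressing human ADRB2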
Outline: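 CHO cells stably over-expressing ADRB2 were plated overnight at 37C, then dosed with compounds plus a stimulation mix containing 100uM IBMX and 25uM Ro-20-1724 for 0.5hr at room temperature. cAMP was measured by HTRF competition, 1hr.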

[19] = cAMP Responsive Elements (CRE) small molecule agonists, cell-based qHTS assay (AID 1963590)
Outline: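 Beta-lactamase reporter readout: LiveBLAzer B/G FRET substrate, 2 h at room temperature, added after 3 h compound treatment of CRE-bla HEK 293T cells at 37 C/5% CO2.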

[20] = molecular target: 5-hydroxytryptamine receptor 2A (Homo sapiens) (UniProt P28223); assay: 5-hydroxytryptamine receptor 2A (HTR2A) small molecule antagonists, cell-based qHTS assay (AID 1963586); also: nearly all actives have a fitted effect of over 45% in size
Outline: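 CHO cells stably expressing human HTR2A were plated for 18 h at 37 C, then loaded with calcium dye for 1 h. Compounds were preincubated 5 min at room temperature before DOI (4 nM solution) was added. Kinetic fluorescence was read for 3 min.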

SMILES: Nc1nc(CC(=O)O)cs1
- Potency [1]: inactive
- Potency [2]: inactive
- Potency [3]: inactive
- outcome [4]: inactive
- outcome [5]: inactive
- Potency [6]: inactive
- Potency [7]: inactive
- Potency [8]: inactive
- Potency [9]: inactive
- Potency [10]: inactive
- Potency [11]: inactive
- Potency [12]: inactive
- Potency [13]: inactive
- Potency [14]: inactive
- Potency [15]: inactive

SMILES: CCC(C)c1cc([N+](=O)[O-])cc([N+](=O)[O-])c1OC(=O)OC(C)C (stereo not drawn)
- Potency [1]: 38.6 µM (active)
- Potency [2]: 9.69 µM (active)
- Potency [3]: inactive
- outcome [4]: inactive
- outcome [5]: inactive
- Potency [6]: inactive
- Potency [7]: inactive
- Potency [8]: inactive
- Potency [9]: inactive
- Potency [10]: inactive
- Potency [11]: inactive
- Potency [12]: inactive
- Potency [13]: inactive

SMILES: CCCc1nc2c(C)cc(-c3nc4ccccc4n3C)cc2n1Cc1ccc(-c2ccccc2C(=O)O)cc1
- Potency [1]: inactive
- Potency [2]: inactive
- Potency [3]: inactive
- outcome [4]: inactive
- outcome [5]: inactive
- Potency [6]: inactive
- Potency [7]: inactive
- Potency [8]: inactive
- Potency [9]: inactive
- Potency [10]: inactive
- Potency [11]: inactive
- Potency [12]: inactive
- Potency [14]: inactive
- Potency [15]: inactive
- Potency [16]: inactive

SMILES: CC1(C)[C@H]2CC[C@]1(C)C(=O)C2
- Potency [1]: inactive
- Potency [2]: 68.6 µM (active)
- Potency [3]: inactive
- outcome [4]: inactive
- outcome [5]: inactive
- Potency [6]: inactive
- Potency [7]: inactive
- Potency [8]: inactive
- Potency [9]: inactive
- Potency [10]: inactive
- Potency [17]: inactive
- Potency [14]: inactive
- Potency [18]: inactive
- Potency [15]: inactive
- Potency [16]: inactive

SMILES: CCCOc1ccc(C(=O)OCCN(CC)CC)cc1N
- Potency [1]: inactive
- Potency [2]: inactive
- Potency [3]: inactive
- outcome [4]: inactive
- outcome [5]: inactive
- Potency [6]: inactive
- Potency [7]: inactive
- Potency [8]: inactive
- Potency [9]: inactive
- Potency [10]: inactive
- Potency [19]: inactive
- Potency [17]: inactive
- Potency [14]: inactive
- Potency [15]: inactive
- Potency [16]: inactive

SMILES: Nc1ccc(S(=O)(=O)O)c(N)c1
- Potency [1]: inactive
- Potency [2]: inactive
- Potency [3]: inactive
- outcome [4]: inactive
- outcome [5]: inactive
- Potency [6]: inactive
- Potency [7]: inactive
- Potency [8]: inactive
- Potency [9]: inactive
- Potency [10]: inactive
- Potency [20]: inactive
- Potency [12]: inactive
- Potency [13]: inactive
- Potency [19]: inactive
- Potency [17]: inactive
- Potency [14]: inactive
- Potency [18]: inactive

SMILES: CCCCCCCC/C=C\CCCCCCCC(=O)OC
- Potency [1]: inactive
- Potency [2]: inactive
- Potency [3]: inactive
- outcome [4]: inactive
- outcome [5]: inactive
- Potency [6]: inactive
- Potency [7]: inactive
- Potency [8]: inactive
- Potency [9]: inactive
- Potency [10]: inactive
- Potency [11]: inactive
- Potency [12]: inactive
- Potency [13]: inactive
- Potency [19]: inactive
- Potency [17]: inactive
- Potency [14]: inactive
- Potency [15]: inactive
- Potency [16]: inactive

SMILES: CCCN(CCC)C(=O)C(CCC(=O)OCCCN1CCN(CCOC(=O)Cc2c(C)n(C(=O)c3ccc(Cl)cc3)c3ccc(OC)cc23)CC1)NC(=O)c1ccccc1 (stereo not drawn)
- Potency [1]: inactive
- Potency [2]: inactive
- Potency [3]: inactive
- outcome [4]: inactive
- outcome [5]: inactive
- Potency [6]: inactive
- Potency [7]: inactive
- Potency [8]: inactive
- Potency [9]: inactive
- Potency [10]: inactive
- Potency [11]: inactive
- Potency [13]: inactive
- Potency [14]: inactive
- Potency [15]: inactive

SMILES: NS(=O)(=O)c1cc(C(=O)NN2C[C@H]3[C@H]4CCC(C4)[C@H]3C2)ccc1Cl
- Potency [1]: inactive
- Potency [2]: inactive
- Potency [3]: inactive
- outcome [4]: inactive
- outcome [5]: inactive
- Potency [6]: inactive
- Potency [7]: inactive
- Potency [8]: inactive
- Potency [9]: inactive
- Potency [10]: inactive
- Potency [11]: inactive
- Potency [12]: inactive
- Potency [13]: inactive
- Potency [14]: inactive
- Potency [18]: inactive
- Potency [15]: inactive
